Hits are enriched below; roughly 1.7% of the tested compounds scored in any of these assays.
aDG glyco act = alpha-DG glycosylation activation; Pro5-aDG cells, alpha-DG glycosylation AlphaScreen (IIH6); 0% Pro5, 100% B10-LARGE cell signal; activation, % at 10 µM; 360,000 compounds, 0.22% hits; AID 624168;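 active = activation of at least 8% versus controls, or a plate z-score of at least 8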;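 also: Pro5 are CHO cells carrying HIG-tagged alpha-DG that lacks glycosylation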
H9c2 protect = modulators protecting cardiomyocytes from myocardial damage; H9c2 cardiomyocytes, H2O2 injury protection, ATPLite, 2 h; protection from H2O2 cell death, % at 20 µM; 360,000 compounds, 0.63% hits; AID 588492;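 active = compounds giving at least 50% protection of heart cells from peroxide-induced death in the single-dose screen, raw or plate-pattern-corrected value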;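 also: 0% = DMSO wells with peroxide and 100% = DMSO wells without peroxide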
ARNT TACC3 PPI = disrupts binding between human ARNT and TACC3; AlphaScreen His-ARNT PAS-B/GST-TACC3 binding, luminescence; TACC3 fragment carries E629A point mutation; AID 623870; Q9Y6A5; inhibition, % at 9.99 µM; 390,000 compounds, 0.66% hits;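 active = mean inhibition of replicates at least 50% and at least half of replicates each reaching 50%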;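 also: 0% = complete ARNT plus TACC3 wells and 100% = ARNT alone without TACC3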
Vif inh = blocks HIV Vif function; HEK293T cells, Vif self-association by quenched fluorescence, imaging, 24 h; inhibition, % at 7.49 µM; 340,000 compounds, 0.35% hits; AID 602346; in the data active = inhibition above about 50%, passing the limit was not always enough
Glyco luc inh = N-linked glycosylation inhibition; AID 588692; D54 ERlucT glycosylation luciferase reporter, 24 h; percent of 100 nM tunicamycin response; reporter increase, % at 12.5 µM; 360,000 compounds, 0.23% hits;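 active = mean luciferase reporter signal, scaled so untreated is 0 and the glycosylation-blocking control 100, at or above a set limit in every replicate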;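 also: luciferase carries N-glycosylation sites so blocking glycosylation raises the light; 0% = median of neutral control wells and 100% = median of 100 nM tunicamycin wells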
ARNT Alpha ctr-1 = interferes with AlphaScreen signal, flagging false ARNT-TACC3 hits | shares compounds with ARNT TACC3 PPI | His-ARNT PASB-GST AlphaScreen artifact counter-screen, luminescence | AC50, µM (highest dose often 68 µM), for inactives: at the top dose activity change, negative = signal decrease | 1,200 compounds, 50% hits | AID 651705;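 active = every separate test run was called active for a drop in luminescence, with AC50 within twice the top valid dose, actives reach about 71 µM in these data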
ARNT Alpha ctr-2 = produces AlphaScreen artifacts in ARNT-TACC3 counter-screen; shares compounds with ARNT TACC3 PPI; Dual-tagged His-ARNT PASB-GST AlphaScreen artifact counter-screen; AC50, µM; 45 compounds, 70% hits; AID 720564;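 active = luminescence drop, with half-maximal potency fitted within twice the sample's top valid dose, cut at about 70 µM in these data; inactive = the rest, including signal moving the wrong way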
An asterisk follows results filed as active; · = not tested or not shown; + = active, no number; [ ] = remark or other dose.

SMILES	aDG glyco act	H9c2 protect	ARNT TACC3 PPI	Vif inh	Glyco luc inh	ARNT Alpha ctr-1	others
COc1ccccc1OCc1nc(C#N)c(NCCCn2ccnc2)o1	0	0	34*	-5	0	-10%
N/C(=N\OC(=O)COc1ccc(Cl)cc1Cl)c1ccccn1	1	-20	3	-1	-17	·
C[C@]12CC[C@H](O)CC1=CCC1C2CC[C@@]2(C)C1CC[C@@H]2NC(=O)[C@@H](N)Cc1cnc[nH]1 (some centres not stated)	0	3	62*	0	-3	-12%
COc1ccccc1NCC(=O)N/N=C/c1c(O)ccc2ccccc12	0	42	6	-8	-4	·
COc1ccc(/C=C(\C#N)C(=O)NCC2CCCO2)cc1OC (configuration not stated)	0	2	-4	0	0	·
COc1ccc(C(=O)Nc2nc(-c3ccccn3)cs2)cc1S(=O)(=O)N1CCOCC1	1	54*	62*	-6	-7	9.7µM*
CCOc1ccccc1NC(=O)CN(c1ccc(OC)cc1)S(=O)(=O)c1c(C)[nH]c(=O)[nH]c1=O	0	5	55*	14	2	29µM*
C[C@H]1CCCCO[C@H](CN(C)C(=O)Nc2ccc3c(c2)OCO3)[C@@H](C)CN([C@@H](C)CO)C(=O)c2cc(NS(=O)(=O)c3ccc(F)cc3)ccc2O1	·	·	12	·	·	·
O=C(Oc1c(CN2CCOCC2)cc(Cl)c2cccnc12)c1cccs1	0	16	65*	-3	-10	-21%
COCC(=O)N(C)C[C@H]1Oc2cc(-c3ccc(OC)cc3)ccc2S(=O)(=O)N([C@@H](C)CO)C[C@@H]1C	·	·	-3	·	·	·
CC(C)CC#Cc1cnc2c(c1)C(=O)N([C@@H](C)CO)C[C@H](C)[C@H](CN(C)C(=O)c1ccc3c(c1)OCO3)O2	·	·	0	·	·	·
OCCN1CCN(Cc2cc(Cl)c3cccnc3c2O)CC1	1	24	63*	-5	1	8.5µM*
COc1ccccc1C(=O)NNC(=O)c1csc(N2CCOCC2)n1	0	1	-1	-6	1	·
C[C@@H]1CN([C@@H](C)CO)C(=O)c2ccccc2-c2ccccc2CO[C@H]1CN(C)C(=O)[C@H]1CCCN1C	·	·	5	·	·	·
Cc1ccc(/C=C2\SC(=S)N(CCC(=O)NNC(=O)c3ccccc3O)C2=O)cc1	0	7	4	-10	0	·
CCN1[C@@H]2c3ccc(C4=CCCCC4)c(=O)n3C[C@@H]2[C@@H](CO)[C@@H]1C(=O)NCc1cccc(OC)c1	·	·	-2	·	·	·
O=C(NC[C@H]1[C@H](c2ccccc2)[C@H](CO)N1Cc1ccccn1)C1CCC1	·	·	38*	·	·	-14%[42 µM]
N[C@H]1CC[C@@H](CCn2cc(-c3ccccn3)nn2)O[C@H]1CO	·	·	75*	·	·	6µM*
COc1ccc(OC)c(NC(=O)CSc2ccc3nnc(-c4ccccn4)n3n2)c1	0	0	53*	-11	5	-30%
C[C@@H]1CN([C@@H](C)CO)C(=O)Cc2cc(NC(=O)Cc3ccccc3)ccc2O[C@@H]1CN(C)S(C)(=O)=O	·	·	1	·	·	·
Cc1csc2nc3cc(C(N)=O)ccc3c(=O)n12	0	11	21	2	3	·
CCCN1C[C@H](C)[C@H](OC)CN(C)C(=O)c2cc(NC(=O)c3ccc(F)cc3)ccc2OC[C@@H]1C	·	·	5	·	·	·
COC(=O)c1ccc(COC(=O)Cc2n[nH]c(=O)c3ccccc23)cc1	1	39	14	2	0	·
CC=Cc1ccc2n(c1=O)C[C@@H]1[C@@H](CO)[C@H](C(=O)NCC(F)(F)F)N(C(=O)c3cccnc3)[C@H]21 (mixture of isomers)	·	·	-3	·	·	·
C/C(=N\NC(=O)c1cccc2ccccc12)c1ccccn1	0	28	63*	-3	-15	29µM*
SMILES	aDG glyco act	H9c2 protect	ARNT TACC3 PPI	Vif inh	Glyco luc inh	ARNT Alpha ctr-1	others
O=c1[nH]c(CN2CCN(C/C=C/c3ccccc3)CC2)nc2cc(Cl)ccc12	1	8	1	-2	2	·
O=C(C[C@H]1C[C@@H]2c3cc(NC(=O)Nc4ccc(C(F)(F)F)cc4)ccc3O[C@@H]2[C@H](CO)O1)NC1CCCCC1	·	·	-5	·	·	·
COc1ccc(NC(=O)CSc2ccc3nnc(-c4ccccn4)n3n2)cc1	0	5	66*	-2	3	-17%
C/C(=C\C(=O)c1ccccc1)Nc1ccc(N2CCOCC2)cc1	0	-2	39*	5	6	-27%
Cc1cccc(Nc2nc(-c3ccccn3)cs2)n1	4	-13	73*	·	-9	47µM*
Cc1onc(-c2c(Cl)cccc2Cl)c1C(=O)Nc1ccc(N2CCOCC2)cc1	0	8	+	-1	0	-20%
CC(C)NC(=O)N(C)C[C@H]1OCCCC[C@H](C)Oc2ccc(NS(C)(=O)=O)cc2C(=O)N([C@@H](C)CO)C[C@H]1C	·	·	-3	·	·	·
Cc1noc(C)c1NC(=O)Nc1cccc2c1O[C@@H](CN(C)C(=O)Nc1cccc3ccccc13)[C@@H](C)CN([C@H](C)CO)C2=O	·	·	14	·	·	·
CCC(=O)N(C)C[C@@H]1Oc2cc(-c3ccc(C#N)cc3)ccc2S(=O)(=O)N([C@@H](C)CO)C[C@H]1C	·	·	-7	·	·	·
Nc1nc(-c2ccccn2)nc(N)c1Cc1ccc(Cl)cc1Cl	4	16	57*	3	20	26µM*	ARNT Alpha ctr-2=12*
CN(C)c1nc(-c2ccccn2)nnc1-c1ccccc1	1	67*	64*	27	-11	1.1µM*
O=C(C[C@@H]1CC[C@H](NC(=O)CN2CCOCC2)[C@H](CO)O1)NCCc1ccncc1	·	·	57*	·	·	6%[38 µM]
C[C@H]1CN([C@@H](C)CO)C(=O)c2cccc(NC(=O)c3ccc(-c4nccs4)cc3)c2O[C@H]1CN(C)CC1CC1	·	·	-2	·	·	·
O=C(Nc1nnc(-c2cccs2)o1)c1ccco1	0	8	51*	-2	1	-20%
Cc1noc(C)c1NC(=O)N[C@@H]1CC[C@H](CC(=O)N2CCCCC2)O[C@@H]1CO	·	·	-3	·	·	·
c1cncc(-c2nc(NCCCn3ccnc3)c3ccccc3n2)c1	0	18	63*	8	1	66µM*
CC(C)(C)c1ccc(C(=O)NCCCNC(=O)c2ccco2)cc1	0	-2	-1	3	-1	·
COc1cccc(/C=N/Nc2nc3ccccc3[nH]2)c1O	0	13	58*	-2	-18	-42%
c1ccc(CCNc2nc(-c3ccccn3)nnc2-c2ccccc2)cc1	·	·	·	·	·	2.5µM*
COc1ccc(C(=O)N/N=C/c2cccnc2)cc1	0	-9	6	-2	0	·
COC(=O)C[C@@H]1C[C@H]2c3cc(N(C)C)ccc3O[C@H]2[C@@H](CO)O1	·	·	67*	·	·	-5%[42 µM]
COc1cc(C(=O)NCc2nnc(SCC(=O)Nc3cc(C)on3)o2)cc(OC)c1OC	0	-2	3	-3	2	·

Screening results from PubChem.
